Results from PMC7862700, “An all-to-all approach to the identification of sequence-specific readers for epigenetic DNA modifications on cytosine”.

Tests used:
Assay in all cases: DAPPL (digital affinity profiling via proximity ligation, sequencing); 10 mM Tris-HCl pH 7.5, 50 mM NaCl, 1 mM DTT, 4% glycerol, room temperature, 30 min; GST-TFs on glutathione beads, 16-mer random dsDNA library, 0.1% formaldehyde crosslink after washing; high values mean tight binding
FLI1 = target: T1, FLI1 (Homo sapiens, UniProt Q01543 1-452); settings: protein: recombinant; tags: N-terminal GST; dsDNA, one strand shown
T1 sequence: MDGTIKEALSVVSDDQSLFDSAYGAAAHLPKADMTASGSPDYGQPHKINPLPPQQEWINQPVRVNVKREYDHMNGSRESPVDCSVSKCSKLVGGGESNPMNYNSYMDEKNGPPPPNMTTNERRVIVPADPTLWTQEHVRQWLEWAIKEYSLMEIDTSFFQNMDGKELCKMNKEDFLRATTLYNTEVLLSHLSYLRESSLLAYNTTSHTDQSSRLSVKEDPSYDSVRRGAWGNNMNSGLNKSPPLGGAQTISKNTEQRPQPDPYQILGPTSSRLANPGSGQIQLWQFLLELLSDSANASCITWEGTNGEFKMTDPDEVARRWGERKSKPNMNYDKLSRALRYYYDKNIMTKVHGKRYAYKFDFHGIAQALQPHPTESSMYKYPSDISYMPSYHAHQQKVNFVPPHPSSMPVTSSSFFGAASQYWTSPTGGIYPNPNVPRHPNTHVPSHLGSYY
In short: (§1)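 Human transcription factors carrying a GST fusion were produced in yeast, bound to glutathione beads, tagged with DNA barcodes and pooled together with a tag-only sample. Each pool was held with 200 nmole of a random double-stranded 16-mer DNA library in Tris/NaCl/DTT/glycerol buffer for 30 min at room temperature, then washed, crosslinked in 0.1% formaldehyde, proximity-ligated with BsaI/T4 ligase (1 h, 37 °C), PCR-amplified and sequenced on an Illumina NextSeq500. Binding signal is the read frequency of each hexamer for a given factor divided by its frequency in the tag-only sample.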

ELK1 = target: T2, ELK1 (Homo sapiens, UniProt P19419 1-428); settings: protein: recombinant; tags: N-terminal GST; dsDNA, one strand shown
T2 sequence: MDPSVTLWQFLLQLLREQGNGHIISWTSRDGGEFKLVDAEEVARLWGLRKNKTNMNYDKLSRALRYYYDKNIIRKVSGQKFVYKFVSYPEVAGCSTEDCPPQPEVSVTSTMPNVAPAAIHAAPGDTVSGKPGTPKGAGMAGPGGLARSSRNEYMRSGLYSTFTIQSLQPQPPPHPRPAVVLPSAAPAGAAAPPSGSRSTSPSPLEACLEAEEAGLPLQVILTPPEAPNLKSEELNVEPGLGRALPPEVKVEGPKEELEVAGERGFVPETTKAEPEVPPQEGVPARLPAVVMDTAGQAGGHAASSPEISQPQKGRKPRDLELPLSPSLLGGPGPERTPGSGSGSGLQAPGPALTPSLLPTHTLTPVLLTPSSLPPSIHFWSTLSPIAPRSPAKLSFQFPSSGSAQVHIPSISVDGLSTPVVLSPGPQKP
In short: as §1

GABPA = target: T3, GABPA (Homo sapiens, UniProt Q06546 1-454); settings: protein: recombinant; tags: N-terminal GST; dsDNA, one strand shown
T3 sequence: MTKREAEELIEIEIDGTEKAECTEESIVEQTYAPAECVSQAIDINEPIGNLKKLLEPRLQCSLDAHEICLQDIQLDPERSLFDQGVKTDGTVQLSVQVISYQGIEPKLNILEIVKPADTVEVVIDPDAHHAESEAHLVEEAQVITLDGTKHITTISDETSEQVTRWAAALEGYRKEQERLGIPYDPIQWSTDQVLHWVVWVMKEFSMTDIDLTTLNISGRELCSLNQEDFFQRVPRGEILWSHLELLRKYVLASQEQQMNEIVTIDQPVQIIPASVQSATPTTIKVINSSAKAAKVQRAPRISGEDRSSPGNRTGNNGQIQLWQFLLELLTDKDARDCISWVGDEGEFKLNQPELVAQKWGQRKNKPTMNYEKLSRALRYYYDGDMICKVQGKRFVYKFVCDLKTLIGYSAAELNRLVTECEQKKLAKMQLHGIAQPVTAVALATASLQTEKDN
In short: as §1

ERG = target: T4, ERG (Homo sapiens, UniProt P11308 1-479); settings: protein: recombinant; tags: N-terminal GST; dsDNA, one strand shown
T4 sequence: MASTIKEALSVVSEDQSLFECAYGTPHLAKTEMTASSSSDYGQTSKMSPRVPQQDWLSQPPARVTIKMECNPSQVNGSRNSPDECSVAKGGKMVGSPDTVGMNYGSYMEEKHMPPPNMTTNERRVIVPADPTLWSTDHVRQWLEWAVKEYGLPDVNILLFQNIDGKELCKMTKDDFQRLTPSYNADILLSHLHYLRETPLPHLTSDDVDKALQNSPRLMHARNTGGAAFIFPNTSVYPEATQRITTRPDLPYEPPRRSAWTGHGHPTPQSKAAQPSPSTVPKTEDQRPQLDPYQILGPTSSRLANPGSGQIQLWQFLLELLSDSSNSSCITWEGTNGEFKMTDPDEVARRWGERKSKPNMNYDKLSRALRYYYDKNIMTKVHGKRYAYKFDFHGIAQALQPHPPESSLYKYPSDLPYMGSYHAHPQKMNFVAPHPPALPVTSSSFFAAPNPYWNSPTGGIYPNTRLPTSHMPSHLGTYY
In short: as §1

ELF1 = ELF1 (Homo sapiens, UniProt P32519 1-619); settings: protein: recombinant; tags: N-terminal GST; dsDNA, one strand shown
In short: as §1

EHF = target: T5, EHF (Homo sapiens, UniProt Q9NZC4 1-300); settings: protein: recombinant; tags: N-terminal GST; dsDNA, one strand shown
T5 sequence: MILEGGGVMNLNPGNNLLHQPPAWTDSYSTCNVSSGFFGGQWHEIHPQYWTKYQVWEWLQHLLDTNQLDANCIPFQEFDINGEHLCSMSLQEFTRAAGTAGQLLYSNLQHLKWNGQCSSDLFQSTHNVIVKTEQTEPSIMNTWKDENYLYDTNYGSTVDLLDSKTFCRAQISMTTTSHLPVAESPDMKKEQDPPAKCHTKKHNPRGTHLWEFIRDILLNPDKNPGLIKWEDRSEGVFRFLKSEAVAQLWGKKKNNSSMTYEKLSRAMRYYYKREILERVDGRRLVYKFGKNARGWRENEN
In short: as §1

SPI1 = SPI1 (Homo sapiens, UniProt P17947 1-270); settings: protein: recombinant; tags: N-terminal GST; dsDNA, one strand shown
In short: as §1

SPIB = SPIB (Homo sapiens, UniProt Q01892 1-262); settings: protein: recombinant; tags: N-terminal GST; dsDNA, one strand shown
In short: as §1

ELK3 = target: T6, ELK3 (Homo sapiens, UniProt P41970 1-407); settings: protein: recombinant; tags: N-terminal GST; dsDNA, one strand shown
T6 sequence: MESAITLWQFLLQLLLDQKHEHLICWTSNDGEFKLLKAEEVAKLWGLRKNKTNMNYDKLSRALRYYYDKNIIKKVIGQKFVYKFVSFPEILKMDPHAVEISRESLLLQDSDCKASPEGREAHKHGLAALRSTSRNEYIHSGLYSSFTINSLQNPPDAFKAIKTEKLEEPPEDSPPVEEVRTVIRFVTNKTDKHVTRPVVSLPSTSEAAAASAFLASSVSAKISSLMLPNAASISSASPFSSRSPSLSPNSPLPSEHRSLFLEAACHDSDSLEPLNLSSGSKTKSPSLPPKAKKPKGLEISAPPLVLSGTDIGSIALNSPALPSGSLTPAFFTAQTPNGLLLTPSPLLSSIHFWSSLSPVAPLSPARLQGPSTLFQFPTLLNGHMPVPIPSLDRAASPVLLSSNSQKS
In short: as §1

FEV = target: T7, FEV (Homo sapiens, UniProt Q99581 1-238); settings: protein: recombinant; tags: N-terminal GST; dsDNA, one strand shown
T7 sequence: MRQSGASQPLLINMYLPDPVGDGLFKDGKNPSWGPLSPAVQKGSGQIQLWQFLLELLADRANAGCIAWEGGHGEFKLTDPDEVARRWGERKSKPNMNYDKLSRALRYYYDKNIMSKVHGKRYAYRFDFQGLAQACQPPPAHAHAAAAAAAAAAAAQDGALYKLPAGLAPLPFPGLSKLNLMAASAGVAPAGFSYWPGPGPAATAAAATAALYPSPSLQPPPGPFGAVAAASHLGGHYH
In short: as §1

ETV5 = ETV5 (Homo sapiens, UniProt P41161 1-510); settings: protein: recombinant; tags: N-terminal GST; dsDNA, one strand shown
In short: as §1

HSF1 = HSF1 (Homo sapiens, UniProt Q00613 1-529); settings: protein: recombinant; tags: N-terminal GST; chain copies: 3; dsDNA, one strand shown
In short: as §1

SPIC = target: T8, SPIC (Homo sapiens, UniProt Q8N5J4 1-248); settings: protein: recombinant; tags: N-terminal GST; dsDNA, one strand shown
T8 sequence: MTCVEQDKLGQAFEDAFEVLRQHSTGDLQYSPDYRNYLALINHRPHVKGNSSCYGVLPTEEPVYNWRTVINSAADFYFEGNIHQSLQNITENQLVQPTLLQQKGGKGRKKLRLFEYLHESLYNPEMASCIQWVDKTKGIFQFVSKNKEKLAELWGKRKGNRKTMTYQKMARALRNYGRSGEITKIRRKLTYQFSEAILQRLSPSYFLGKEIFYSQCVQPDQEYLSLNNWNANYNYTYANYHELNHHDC
In short: as §1

ELF4 = ELF4 (Homo sapiens, UniProt Q99607 1-663); settings: protein: recombinant; tags: N-terminal GST; dsDNA, one strand shown
In short: as §1

ELK4 = target: T9, ELK4 (Homo sapiens, UniProt P28324-2 1-405); settings: protein: recombinant; tags: N-terminal GST; dsDNA, one strand shown
T9 sequence: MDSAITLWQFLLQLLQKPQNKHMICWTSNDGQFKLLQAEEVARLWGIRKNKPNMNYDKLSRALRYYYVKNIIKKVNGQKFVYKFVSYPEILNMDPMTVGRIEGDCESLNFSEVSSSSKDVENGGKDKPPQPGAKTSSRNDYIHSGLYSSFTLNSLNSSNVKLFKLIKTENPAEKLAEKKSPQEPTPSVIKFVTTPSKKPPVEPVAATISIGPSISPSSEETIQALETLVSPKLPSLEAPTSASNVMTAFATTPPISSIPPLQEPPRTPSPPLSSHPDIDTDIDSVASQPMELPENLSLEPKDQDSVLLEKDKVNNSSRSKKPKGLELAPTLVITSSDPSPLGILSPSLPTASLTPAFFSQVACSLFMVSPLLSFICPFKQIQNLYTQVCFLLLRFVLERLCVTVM
In short: as §1

ETV2 = target: T10, ETV2 (Homo sapiens, UniProt O00321 1-342); settings: protein: recombinant; tags: N-terminal GST; dsDNA, one strand shown
T10 sequence: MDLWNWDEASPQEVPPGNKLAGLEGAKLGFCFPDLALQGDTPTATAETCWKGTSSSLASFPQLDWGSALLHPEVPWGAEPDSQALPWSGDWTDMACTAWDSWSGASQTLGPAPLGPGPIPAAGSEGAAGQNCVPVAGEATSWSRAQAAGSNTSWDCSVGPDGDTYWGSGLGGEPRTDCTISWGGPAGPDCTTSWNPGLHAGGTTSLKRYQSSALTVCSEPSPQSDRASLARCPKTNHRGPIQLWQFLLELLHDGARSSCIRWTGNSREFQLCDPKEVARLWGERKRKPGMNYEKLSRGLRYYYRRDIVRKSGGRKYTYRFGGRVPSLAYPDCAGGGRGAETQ
In short: as §1

ELF3 = target: T11, ELF3 (Homo sapiens, UniProt P78545 1-371); settings: protein: recombinant; tags: N-terminal GST; dsDNA, one strand shown
T11 sequence: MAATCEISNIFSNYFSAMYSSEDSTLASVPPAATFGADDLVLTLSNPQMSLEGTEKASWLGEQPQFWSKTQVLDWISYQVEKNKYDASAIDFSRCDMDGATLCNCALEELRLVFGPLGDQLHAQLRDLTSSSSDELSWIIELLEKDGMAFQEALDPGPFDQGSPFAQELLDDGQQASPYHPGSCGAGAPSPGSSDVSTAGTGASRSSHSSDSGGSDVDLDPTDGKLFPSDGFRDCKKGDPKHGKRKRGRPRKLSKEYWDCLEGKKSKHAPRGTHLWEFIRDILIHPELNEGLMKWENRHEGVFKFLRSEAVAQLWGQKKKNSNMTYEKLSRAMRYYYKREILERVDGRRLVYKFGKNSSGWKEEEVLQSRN
In short: as §1

CRX = CRX (Homo sapiens, UniProt O43186 1-299); settings: protein: recombinant; tags: N-terminal GST; dsDNA, one strand shown
In short: as §1

ETV1 = ETV1 (Homo sapiens, UniProt P50549 1-477); settings: protein: recombinant; tags: N-terminal GST; dsDNA, one strand shown
In short: as §1

Chain of ETV5 (P41161 whole entry): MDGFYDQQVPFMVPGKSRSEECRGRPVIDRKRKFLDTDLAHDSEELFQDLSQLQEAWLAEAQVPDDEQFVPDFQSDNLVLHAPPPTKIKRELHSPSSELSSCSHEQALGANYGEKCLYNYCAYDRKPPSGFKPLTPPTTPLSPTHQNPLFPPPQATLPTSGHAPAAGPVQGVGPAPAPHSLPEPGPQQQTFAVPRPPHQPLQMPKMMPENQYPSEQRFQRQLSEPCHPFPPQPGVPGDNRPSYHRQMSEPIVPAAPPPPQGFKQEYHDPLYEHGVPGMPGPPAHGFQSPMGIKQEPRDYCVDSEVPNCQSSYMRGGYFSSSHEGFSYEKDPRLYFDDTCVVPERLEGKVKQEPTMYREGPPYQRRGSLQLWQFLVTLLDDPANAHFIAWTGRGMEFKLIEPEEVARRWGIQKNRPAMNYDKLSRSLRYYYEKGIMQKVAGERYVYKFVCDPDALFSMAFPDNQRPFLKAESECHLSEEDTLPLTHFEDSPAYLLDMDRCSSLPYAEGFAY
Chain of HSF1 (Q00613 whole entry): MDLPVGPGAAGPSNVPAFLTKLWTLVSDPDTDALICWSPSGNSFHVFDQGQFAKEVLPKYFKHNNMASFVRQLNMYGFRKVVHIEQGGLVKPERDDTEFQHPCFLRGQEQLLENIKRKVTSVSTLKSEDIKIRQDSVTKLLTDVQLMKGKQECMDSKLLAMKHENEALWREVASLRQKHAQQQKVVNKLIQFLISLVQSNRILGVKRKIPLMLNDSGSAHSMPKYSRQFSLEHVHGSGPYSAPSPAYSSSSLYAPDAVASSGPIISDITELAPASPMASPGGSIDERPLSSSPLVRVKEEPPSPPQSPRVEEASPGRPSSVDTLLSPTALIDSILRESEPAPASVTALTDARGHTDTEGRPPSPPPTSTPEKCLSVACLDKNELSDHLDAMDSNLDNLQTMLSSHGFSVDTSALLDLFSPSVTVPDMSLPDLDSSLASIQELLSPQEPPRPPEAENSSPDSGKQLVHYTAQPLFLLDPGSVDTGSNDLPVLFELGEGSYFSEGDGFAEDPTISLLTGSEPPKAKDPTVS
Chain of ELF1 (P32519 whole entry): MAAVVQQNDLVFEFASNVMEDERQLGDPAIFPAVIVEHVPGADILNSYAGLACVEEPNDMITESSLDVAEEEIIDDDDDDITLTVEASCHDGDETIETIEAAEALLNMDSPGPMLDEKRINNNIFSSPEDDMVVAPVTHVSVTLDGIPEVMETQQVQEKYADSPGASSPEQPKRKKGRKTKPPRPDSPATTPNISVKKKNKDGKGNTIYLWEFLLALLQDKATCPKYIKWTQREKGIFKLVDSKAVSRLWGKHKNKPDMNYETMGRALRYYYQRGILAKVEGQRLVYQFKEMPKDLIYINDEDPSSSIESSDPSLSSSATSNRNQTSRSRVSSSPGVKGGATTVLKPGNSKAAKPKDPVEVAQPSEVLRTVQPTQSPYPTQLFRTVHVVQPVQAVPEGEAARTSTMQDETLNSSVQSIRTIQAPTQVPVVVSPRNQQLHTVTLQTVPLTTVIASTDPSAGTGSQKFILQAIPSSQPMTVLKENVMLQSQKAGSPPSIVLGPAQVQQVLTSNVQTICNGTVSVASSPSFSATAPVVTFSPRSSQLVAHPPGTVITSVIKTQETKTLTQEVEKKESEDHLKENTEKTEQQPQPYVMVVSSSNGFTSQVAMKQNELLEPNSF
Chain of ELF4 (Q99607 whole entry): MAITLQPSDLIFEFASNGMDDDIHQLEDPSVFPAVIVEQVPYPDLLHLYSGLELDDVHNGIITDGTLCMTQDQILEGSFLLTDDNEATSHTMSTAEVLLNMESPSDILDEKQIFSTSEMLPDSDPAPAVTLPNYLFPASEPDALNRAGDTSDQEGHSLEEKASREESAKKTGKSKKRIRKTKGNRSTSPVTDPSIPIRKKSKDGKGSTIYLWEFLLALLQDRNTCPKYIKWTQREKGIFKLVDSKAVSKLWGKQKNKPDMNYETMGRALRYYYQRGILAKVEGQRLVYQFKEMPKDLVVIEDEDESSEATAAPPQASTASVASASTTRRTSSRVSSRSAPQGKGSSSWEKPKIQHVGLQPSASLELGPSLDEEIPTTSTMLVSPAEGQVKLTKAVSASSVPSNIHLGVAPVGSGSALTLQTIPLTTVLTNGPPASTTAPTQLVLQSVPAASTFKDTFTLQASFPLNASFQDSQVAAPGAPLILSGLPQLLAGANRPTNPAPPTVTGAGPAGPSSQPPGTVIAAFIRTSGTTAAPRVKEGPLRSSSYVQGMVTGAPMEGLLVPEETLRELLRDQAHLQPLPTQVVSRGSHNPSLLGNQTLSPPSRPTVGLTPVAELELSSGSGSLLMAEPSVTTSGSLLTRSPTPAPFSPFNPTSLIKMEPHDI
Chain of CRX (O43186 whole entry): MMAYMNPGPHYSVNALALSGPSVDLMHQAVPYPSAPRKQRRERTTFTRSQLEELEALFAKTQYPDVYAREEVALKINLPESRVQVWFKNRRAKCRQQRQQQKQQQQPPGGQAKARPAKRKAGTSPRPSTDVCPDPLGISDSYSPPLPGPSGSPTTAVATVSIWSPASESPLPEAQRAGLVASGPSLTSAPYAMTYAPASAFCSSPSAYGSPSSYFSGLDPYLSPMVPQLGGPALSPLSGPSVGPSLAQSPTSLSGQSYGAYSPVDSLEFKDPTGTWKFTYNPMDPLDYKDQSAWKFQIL
Chain of SPIB (Q01892 whole entry): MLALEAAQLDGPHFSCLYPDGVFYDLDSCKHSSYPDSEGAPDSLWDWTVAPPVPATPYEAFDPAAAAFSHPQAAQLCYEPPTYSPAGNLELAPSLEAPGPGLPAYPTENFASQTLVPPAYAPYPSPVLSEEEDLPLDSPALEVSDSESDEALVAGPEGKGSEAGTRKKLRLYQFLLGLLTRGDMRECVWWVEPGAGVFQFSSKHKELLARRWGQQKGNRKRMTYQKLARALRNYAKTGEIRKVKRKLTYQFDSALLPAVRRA
Chain of ETV1 (P50549 whole entry): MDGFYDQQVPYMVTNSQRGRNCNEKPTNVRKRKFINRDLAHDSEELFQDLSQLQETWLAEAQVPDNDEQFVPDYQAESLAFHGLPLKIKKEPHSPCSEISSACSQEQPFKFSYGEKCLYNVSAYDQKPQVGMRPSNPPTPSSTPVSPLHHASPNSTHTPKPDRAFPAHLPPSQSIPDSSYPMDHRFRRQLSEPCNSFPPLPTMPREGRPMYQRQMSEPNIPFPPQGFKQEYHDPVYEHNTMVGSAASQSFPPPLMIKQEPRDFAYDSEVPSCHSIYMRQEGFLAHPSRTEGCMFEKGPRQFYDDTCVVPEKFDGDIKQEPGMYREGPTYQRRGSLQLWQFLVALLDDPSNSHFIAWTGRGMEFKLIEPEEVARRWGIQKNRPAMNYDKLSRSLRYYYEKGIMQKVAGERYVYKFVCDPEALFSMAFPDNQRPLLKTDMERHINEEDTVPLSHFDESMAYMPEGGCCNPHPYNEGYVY

ACGGCT
binding signal (FLI1): 1.02 fold enrichment (6-mer frequency, TF over GST control)
binding signal (ELK1): 1.16 fold enrichment (6-mer frequency, TF over GST control)
binding signal (GABPA): 1.13 fold enrichment (6-mer frequency, TF over GST control)
binding signal (ERG): 1.12 fold enrichment (6-mer frequency, TF over GST control)
binding signal (ELF1): 1.08 fold enrichment (6-mer frequency, TF over GST control)
binding signal (EHF): 1 fold enrichment (6-mer frequency, TF over GST control)
binding signal (SPI1): 1.18 fold enrichment (6-mer frequency, TF over GST control)
binding signal (SPIB): 1.14 fold enrichment (6-mer frequency, TF over GST control)
binding signal (ELK3): 1.05 fold enrichment (6-mer frequency, TF over GST control)
binding signal (FEV): 1.2 fold enrichment (6-mer frequency, TF over GST control)
binding signal (ETV5): 1.13 fold enrichment (6-mer frequency, TF over GST control)
binding signal (HSF1): 1.13 fold enrichment (6-mer frequency, TF over GST control)
binding signal (SPIC): 1.1 fold enrichment (6-mer frequency, TF over GST control)
binding signal (ELF4): 1.1 fold enrichment (6-mer frequency, TF over GST control)
binding signal (ELK4): 1.14 fold enrichment (6-mer frequency, TF over GST control)
binding signal (ETV2): 1.07 fold enrichment (6-mer frequency, TF over GST control)
binding signal (ELF3): 1.13 fold enrichment (6-mer frequency, TF over GST control)
binding signal (CRX): 1.36 fold enrichment (6-mer frequency, TF over GST control)
binding signal (ETV1): 1.05 fold enrichment (6-mer frequency, TF over GST control)
